# Screening data from PubChem.
# Pf Dd2 inh: blocks in vitro growth of P. falciparum Dd2. P. falciparum Dd2 growth, SYBR Green, 72 h. Potency, µM (doses to about 28.9 µM), without a hit: at the highest dose activity, negative = inhibition, hits mostly inhibitors. hit rate 4.3% among 120,000. AID 1347417; active = well fitted inhibition curve with a large enough effect;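 note: plate controls were DMSO vehicle for no effect and reference drug for full effect; nearly all actives have a fitted effect of over 65% in size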
#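 Infected erythrocytes (Dd2, 0.3% parasitemia, 2.5% hematocrit final) are added to compound in RPMI-1640/Albumax II medium, grown 72 h at 37C in low oxygen, then lysed with saponin/Triton-X containing SYBR Green and read by fluorescence.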
# Starred values were filed as active, the others as inactive; i = inactive; [ ] = dose if it differs, or a comment. This is one part of a sample in which hits are shown more often than they occur. Potency is the fitted concentration of half-maximal effect.
SMILES,Pf Dd2 inh
COc1ccccc1Oc1ncccc1CNC(=O)c1ccc(CO)o1,0%
CCN1C(=O)CCN(C(=O)Nc2ccc(C)c(C)c2)CC12CCOCC2,-4%
Cc1ccc(NC(=O)Cn2c(=O)oc3cc(S(=O)(=O)N4CCCCC4)ccc32)c(C)c1,-4%
Cc1sc(-n2cccc2)c(C(C)NC(=O)Nc2ccccc2Cl)c1C (stereo not given),5.6µM*
O=C1NC2(CN(C(=O)c3ccc(C(F)(F)F)cc3)C2)Oc2ccccc21,-12%
O=C1CSC2(C(=O)N(Cc3cccc(F)c3)c3ccccc32)N1c1cccc(C(F)(F)F)c1 (stereo not given),-9%
CC(C)NC(=O)OC[C@H]1C[C@@H]2CCN1C[C@@H]2c1cc(-c2ccc3ccccc3c2)nn1C,i
O=C(CN1C(=O)C2(SCC(=O)N2c2ccccc2)c2ccccc21)NCc1ccccc1 (stereo not given),-14%
COCC1CN(C)CC12CCN(S(=O)(=O)c1cnc[nH]1)CC2 (stereo not given),-15%
CC(=O)Nc1ccc(NC(=O)CN2C(=O)NC3(CCOCC3)C2=O)cc1,67%
CCC(C)NC(=O)C1COC2(CCN(C(=O)c3ccc(F)cc3)CC2)N1C(=O)c1ccc(C)cc1 (stereo not given),-8%
NCC(C1CCCCC1)N1CCCC1 (stereo not given),-10%[44.1 µM]
CN1C[C@H](NC2CCC2)CCC[C@@H](C(=O)NC2CCOCC2)CC1=O,-3%[44.1 µM]
CCN1C(=O)C2(CCN(S(=O)(=O)c3ccc(C)c(Cl)c3)CC2)c2ccccc21,i
COc1ccc(NC(=O)c2nnn(Cc3ccccc3C)c2N)c(OC)c1,1.1µM*
CCOc1ccc(-c2cn3c(n2)sc2cc(C(=O)NCCCN(CC)CC)ccc23)cc1,2.8µM*
O=c1n(-c2ccc(F)cc2F)nc2n1CCN(CC1CC1)C2,-1%[44.1 µM]
CN(c1cc(=O)c2ccnc(-c3ccc(O)c(F)c3)c2o1)C1CCOCC1,-23%[44.1 µM]
O=C(c1ccc(C(F)(F)F)cc1)N1CCC2(CC1)C(=NC1CCCC1)NC(=O)N2c1cccnc1,2%
Cc1nc([C@@H]2CN(C(=O)CCCc3nc4ccccc4[nH]3)C[C@H]2C(N)=O)n[nH]1,8%
C=C[C@H]1CN2CC[C@H]1C[C@@H]2CNS(=O)(=O)c1ccc(Cl)cc1,-6%[44.1 µM]
Cc1ccc(-c2cc(C(=O)N3CCN(S(=O)(=O)c4ccc(Br)s4)CC3)[nH]n2)c(C)c1,13µM*
COc1ccc(Cn2c(C(C)n3cccn3)n[nH]c2=O)cc1 (stereo not given),-5%
Cc1ccc(N2Cc3c(ncnc3N3CCN(C)CC3)N(C)CC2=O)cc1,-23%
O=C(Cc1c[nH]c2ncc(-c3ccncc3)cc12)NCc1cccnc1,5µM*
SMILES,Pf Dd2 inh
COc1ccc(CNC(=O)CC[C@]23CC[C@](C)(O)C[C@H]2C(C)(C)C[C@@H]3NC(=O)c2cccs2)cc1,i
COC1C(=O)N(C2CCN(C(=O)c3ccccn3)CC2)C12CCOCC2 (stereo not given),-7%
O=C1CC(c2noc(Cc3ccc(Cl)cc3)n2)CN1C1CCCCC1 (stereo not given),-18%
OC1(CN2CCCN(c3nc4ccccc4s3)CC2)CNCCOC1 (stereo not given),8.9µM*
COc1ccc(-c2nc3c(c(=O)[nH]2)CCN(C(=O)COc2ccc(F)c(F)c2)C3)cc1,1%
Cc1ccc(C)c(NC(=O)Nc2cc3c(cc2N2CCCCC2)n(C)c(=O)n3C)c1,10µM*
COc1cccc(CN2C[C@@H](F)[C@@H](OCc3nc4ccccc4o3)C2)n1,i
CCOc1ccc(C(=O)Nc2c(C(=O)N3CCN(c4ccccc4F)CC3)oc3ccccc23)cc1,-9%
Cc1noc(C)c1C(=O)N1Cc2ccccc2CC2(CCN(CC3CCNCC3)CC2)C1,17%
COc1ccc(Cl)cc1CN(C)c1cc(C2CC(N)C2)ncn1 (stereo not given),10µM*
CN1C(=O)CS(=O)(=O)C12CCN(C(=O)c1ccc(F)c(F)c1)CC2,10%
CCOC(=O)C1=C(CNCc2ccc(Cl)cc2)NC(=O)NC1c1ccccc1 (stereo not given),-8%
COc1ccc(CC(=O)N2CC[C@@H](CC(=O)O)[C@@H](CCN3C[C@@H]4C[C@H](C3)c3cccc(=O)n3C4)C2)cc1,-18%
CC(C)(C)OC(=O)N1CCC(c2c(C(=O)NCc3ccc(F)cc3)cnn2-c2ccc(F)cc2)CC1,-12%
O=C1NCCCCCN(S(=O)(=O)c2cccs2)[C@H]2CCCC[C@@H]12,-10%
CCOc1cc(C(=O)NC2CCN(c3cc(-c4ccccc4)[nH]n3)CC2)cc(OCC)c1OCC,-23%
O=c1[nH]ccn1C1CCN(Cc2ccccc2)CC1,16%[44.1 µM]
O=C(CSc1nc2c([nH]c3ccccc32)c(=O)n1-c1ccc(Cl)cc1)c1ccccc1,56%
CC(C)(C)OC(=O)N1CCC(c2c(C(=O)NCCN3CCOCC3)cnn2-c2cccc(Cl)c2)CC1,10µM*
Cc1cccc(C(=O)Nc2c(-c3ccccc3)nc3cc(C)ccn23)c1,-4%
CCCN1CCN(CCCNC(=O)c2ccc3c(c2)sc2nc(-c4ccc(OCC)cc4)cn23)CC1,1.3µM*
O=C(Cc1c[nH]c2ccccc12)NC1CCCc2c1[nH]c1ccc(F)cc21 (stereo not given),13µM*
CC(=O)c1cccc(NC(=O)Nc2cc3c(cc2N2CCCC2)n(C)c(=O)n3C)c1,i
COc1cccc(NC(=O)c2cccc3c(=O)c4c([nH]c23)CCCC4)c1,0.89µM*
Cc1ccc(NC(=O)CCSc2nc(-c3ccco3)cc(C(F)(F)F)n2)cc1F,0.79µM*
SMILES,Pf Dd2 inh
OC1(CN2CCC(c3cc(Cc4ccccc4)[nH]n3)CC2)CNCCOC1 (stereo not given),4%
CCCc1nc2sc3c(N4CCCCC4)ncnc3c2c2c1CCCC2,24%
CCCN(CC1CCOC1)C(=O)c1ccc(F)cc1F (stereo not given),-5%[5.79 µM]
Cc1ccc(CN2CCCCC23Cc2ccccc2CNC3=O)cc1C (stereo not given),7.9µM*
COCC1CN(S(=O)(=O)c2cccc(C)c2)CC12CCOCC2 (stereo not given),0%
CC(=O)N1CC2(Cc3ccccc31)CN(C(=O)C(C)(C)C)C2,-38%[44.1 µM]
CN1C(=O)C2(SCC(=O)N2c2ccc(Cl)cc2)c2ccccc21 (stereo not given),i
Cc1nc(CC2CCN(Cc3cc4n(n3)CCNC4)CC2)no1,-5%
COCC1CN(C2CCC2)CC12CCN(C(=O)c1nccn1C)CC2 (stereo not given),-8%
CCNC(=O)N1[C@H]2CC[C@@H]1c1cnc(-c3ccccc3)nc1C2,-21%
Cc1nc(-c2ccco2)cc([C@H]2CN3CC[C@H]2C[C@@H]3CNC(=O)C2CC2)n1,i
CC(CNc1nccc(C2(c3ccccc3Cl)CCNCC2)n1)CN(C)C (stereo not given),-12%
CN1Cc2ccccc2NC(=O)C12CCNC2 (stereo not given),10%[44.1 µM]
Cc1ccc(-n2ncc(C(=O)NCCCN3CCN(C)CC3)c2C2CCN(C(=O)OC(C)(C)C)CC2)cc1,i
Cc1cn2nc(C(=O)Nc3ccc(F)c(C)c3)cc2c(N2CCSCC2)n1,-28%
CC1CCC2(CC1)NC(=O)N(CC(=O)NC(C)c1ccccc1)C2=O (stereo not given),-9%
O=C(NCc1cccnc1)[C@@H]1C[C@@H](O)CN1C1CCN(C(=O)CN2CCCCCC2)CC1,19%
NC1CC(c2cc(N3CCN(CCOc4ccccc4)CC3)ncn2)C1 (stereo not given),i
OC1(CN2CCC(CCn3cccn3)CC2)CCNC1 (stereo not given),0%
